This is a sample that favours compounds with a hit; in the whole collection about 1.9% have one here.
HTR5A inv ctr: HTR5A inverse agonists in luminescence cell assay, primary screen, counter-screen for OPRM1-OPRD1 heterodimer inverse agonist project, full-deck HTS; AID 504634, 2011; HTR5A cell line, inverse agonism; 0.083% of 340,000 active; 5-hydroxytryptamine receptor 5A (Homo sapiens), P47898; inhibition, % at 9.3 µM; in the data active means inhibition mostly above about 23%, no sharp cut-off; inactive means mostly below about 18%
OPRM1-OPRD1 inv: inverse agonists of MOR-DOR heterodimerization, primary screen, cell-based, luminescence. cell-based MOR-DOR heterodimer luminescence, inverse agonism. inhibition, % at 9.3 µM. AID 504357, 2011. 0.21% of 340,000 active; in the data active means inhibition above about 22%, passing the limit was not always enough
HTR5A ag ctr: HTR5A agonists in luminescence cell assay, primary screen, counter-screen for OPRM1-OPRD1 heterodimer agonist project, full-deck HTS; 5-hydroxytryptamine receptor 5A (Homo sapiens), P47898; cell-based; activation, % at 9.3 µM; 0.61% of 340,000 active; AID 504692, 2011; in the data active means activation mostly above about 9.5%, no sharp cut-off; inactive means mostly below about 7.6%
MsrA inh: bovine MsrA enzyme inhibitors, primary screen, biochemical, absorbance, HTS | Methionine sulfoxide reductase A (Bos taurus) | purified bovine MsrA, absorbance read-out | inhibition, % at 15.5 µM | 0.75% of 360,000 active; in the data active means inhibition above about 4.5%
OPRM1-OPRD1 ag: agonists of OPRM1-OPRD1 heterodimerization, primary screen, cell-based, luminescence. cells. AID 504326, 2011. Mu-type opioid receptor (Homo sapiens) + Delta-type opioid receptor (Homo sapiens), …. 0.3% of 340,000 active. activation, % at 9.3 µM
bovine MsrA act: bovine MsrA enzyme activators, primary screen, biochemical, absorbance, HTS; AID 602163, 2012; activation, % at 10.6 µM; Methionine sulfoxide reductase A (Bos taurus); purified bovine MsrA, absorbance read-out; 0.3% of 360,000 active; in the data active means activation above about 7.5%
MOR-DOR ag conf: agonists of MOR-DOR heterodimerization, confirmation, cell-based, luminescence; cells, luminescence complementation; shares compounds with OPRM1-OPRD1 ag; activation, % at 9.3 µM; 45% of 830 active
HTR5A ag ctr2: HTR5A agonists in cells, counter-screen for OPRM1-OPRD1 heterodimer agonist project, cell-based, luminescence; shares compounds with OPRM1-OPRD1 ag; HTR5A agonist counterscreen; activation, % at 9.3 µM; 8% of 830 active; AID 504905, 2011; in the data active means activation above about 17%
Each line names hits and unclear results; the compound was inactive in the other large screens (follow-up assays come after a bar, where shown). Unless noted, no stated cut-off is given here; in the data, active means activation above about 18%; inactive means the rest.

Brc1cccc(/C=N/Nc2nn[nH]n2)c1	none
O=C(O)c1cccc(N2C(=S)N=C(Nc3ccccc3)C23CCCCC3)c1	none
Nc1nc2c(ncn2[C@@H]2O[C@H](C(=O)NCCCN3CCCC3=O)[C@@H](O)[C@H]2O)c(=O)[nH]1	none (no result: HTR5A inv ctr, OPRM1-OPRD1 inv, HTR5A ag ctr, OPRM1-OPRD1 ag, bovine MsrA act)
Cn1c(-c2c(N)n(-c3ccccc3)c3nc4ccccc4nc23)nc2ccccc21	OPRM1-OPRD1 ag 19 | MOR-DOR ag conf 26 | HTR5A ag ctr2 inactive
OCC1(CCCc2ccccc2)CCN(Cc2cc(F)ccc2F)CC1	none
CC(=O)c1ccc(OCc2cn(CC(=O)c3ccc(O)cc3)nn2)c(C)c1	none (no result: HTR5A inv ctr, OPRM1-OPRD1 inv, HTR5A ag ctr, OPRM1-OPRD1 ag)
O=C(CNc1cccc(S(=O)(=O)N2CCCC2)c1)Nc1cccc(F)c1	none
Cc1nc(NCC(c2ccccc2)N(C)C)c2c(C)c(C)sc2n1 (stereo not given)	OPRM1-OPRD1 ag 37 | MOR-DOR ag conf 48 | HTR5A ag ctr2 inactive
COc1ccccc1NS(=O)(=O)c1cccc(C(=O)N/N=C/c2ccc(C)o2)c1	none
Cc1ccn2cc(-c3cc4ccccc4oc3=O)nc2c1	OPRM1-OPRD1 ag 20 | MOR-DOR ag conf inactive | HTR5A ag ctr2 inactive
Cc1cc2c(cc1C)NC(c1cccnc1)C1=C(CC(C)(C)CC1=O)N2 (stereo not given)	none
COc1cc(CNC(C)c2ccccc2)cc(Br)c1OCc1ccc(F)cc1 (stereo not given)	OPRM1-OPRD1 ag 21 | MOR-DOR ag conf inactive | HTR5A ag ctr2 inactive
CCc1c(N)nc(N)nc1Nc1ccccc1C	OPRM1-OPRD1 ag 21 | MOR-DOR ag conf inactive | HTR5A ag ctr2 inactive
Cc1ccc(C(=O)NC2CCCCN(C)C2=O)c(C)c1 (stereo not given)	none (no result: HTR5A inv ctr, OPRM1-OPRD1 inv, HTR5A ag ctr, OPRM1-OPRD1 ag, bovine MsrA act)
COC(=O)C1=CC(=O)N2CCN=C2S1	none (no result: HTR5A inv ctr, OPRM1-OPRD1 inv, HTR5A ag ctr, OPRM1-OPRD1 ag, bovine MsrA act)
O=C(NCc1ccco1)c1cc2n(n1)C(C(F)(F)F)CC(c1ccc(Br)cc1)N2 (stereo not given)	OPRM1-OPRD1 ag 19 | MOR-DOR ag conf inactive | HTR5A ag ctr2 inactive
COc1ccccc1Cc1c(-c2cccc(Br)c2)nc2ccc(C)cn12	none (no result: HTR5A inv ctr, OPRM1-OPRD1 inv, HTR5A ag ctr, OPRM1-OPRD1 ag, bovine MsrA act)
O=C(c1sc2ccccc2c1Cl)N(Cc1cccs1)C1CCS(=O)(=O)C1 (stereo not given)	OPRM1-OPRD1 ag 162 | MOR-DOR ag conf inactive | HTR5A ag ctr2 inactive
CCOc1ccc(Nc2c3ccccc3nc3ccccc23)cc1	OPRM1-OPRD1 ag 20 | MOR-DOR ag conf 37 | HTR5A ag ctr2 inactive
CN(c1cccnc1)c1ccc(NC(=O)Cc2c[nH]c3ccccc23)cc1-c1cccnc1F	none (no result: HTR5A inv ctr, OPRM1-OPRD1 inv, HTR5A ag ctr, OPRM1-OPRD1 ag, bovine MsrA act)
CC1(C(=O)Nc2cccc(C#N)c2)CCN1C(=O)Cc1ccc(-c2ccccc2)cc1 (stereo not given)	none (no result: HTR5A inv ctr, OPRM1-OPRD1 inv, HTR5A ag ctr, OPRM1-OPRD1 ag)
Cc1cc(C(=O)N/N=C/c2sccc2C)no1	none
Cc1cc(/C=C(\C#N)c2nc3ccccc3[nH]2)c(C)n1C	HTR5A ag ctr 13, OPRM1-OPRD1 ag 27 | MOR-DOR ag conf inactive | HTR5A ag ctr2 inactive
CCOC(=O)c1nnn(CC(=O)N2N=C(c3cc(C)ccc3C)CC2c2ccc(OC)cc2)c1C(=O)OCC (stereo not given)	OPRM1-OPRD1 ag 20 | MOR-DOR ag conf inactive | HTR5A ag ctr2 62
CCCCN(CCCC)CCCNC(=O)Cn1cc(C)c(=O)[nH]c1=O	none (no result: HTR5A inv ctr, OPRM1-OPRD1 inv, HTR5A ag ctr, OPRM1-OPRD1 ag, bovine MsrA act)
Cc1ccc(NC(=O)CNCC(c2ccccc2)N(C)C)cc1F (stereo not given)	OPRM1-OPRD1 ag 40 | MOR-DOR ag conf inactive | HTR5A ag ctr2 inactive
COC(=O)c1cccc(C23CC4(C2)[C@H](CN(Cc2cccnc2)[C@@H]4c2ccccc2)C3c2ccc(Cl)nc2)c1 (stereo not given in full)	OPRM1-OPRD1 ag 23 | MOR-DOR ag conf 29 | HTR5A ag ctr2 inactive
Cn1cc(S(=O)(=O)NCc2ccc(F)cc2)c(=O)n(C)c1=O	none

Screening results as filed in PubChem.
